Results: PubChem BioAssay (NCI)
About 79,000 compounds went through this panel and 15% of them were active in at least one assay; those are over-represented in the sample as a whole. Active and inactive are the calls of the source. Cut-off read from the data, not from the text of the source: active = growth inhibition above about 70%; inactive = the rest.

How the values were obtained:
[1] = NCI Yeast Anticancer Drug Screen. Data for the rad50 strain (AID 155);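 note: 0% = growth of vehicle-only cultures of the same strain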; details: S. cerevisiae rad50 strain growth inhibition, hits give high values
How it was run: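 Compounds were tested on a yeast strain with an engineered DNA damage repair alteration; the reported value is growth inhibition normalised to vehicle treatment.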

[2] = NCI Yeast Anticancer Drug Screen. Data for the mec2-1 strain (AID 157); details: S. cerevisiae mec2-1 strain, hits give high values
How it was run: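 Growth inhibition is read against vehicle-treated controls after compound exposure of the mec2-1 yeast strain, which is defective in DNA damage repair or cell cycle control.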

[3] = NCI Yeast Anticancer Drug Screen. Data for the sgs1 mgt1 strain (AID 161);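 note: 0% = growth of cultures given vehicle only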; details: S. cerevisiae sgs1 mgt1 strain, hits give high values
How it was run: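 Growth of a repair-deficient yeast mutant was monitored after compound treatment and expressed as inhibition relative to vehicle-treated cultures.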

[4] = NCI Yeast Anticancer Drug Screen. Data for the cln2 rad14 strain (AID 165);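 note: 0% = growth equal to vehicle treated cultures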; details: S. cerevisiae cln2 rad14 strain, hits give high values
How it was run: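 Growth inhibition, relative to vehicle-treated controls, is the read-out. The test organism is a yeast strain with defined genetic alterations, cln2 rad14.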

[5] = NCI Yeast Anticancer Drug Screen. Data for the bub3 strain (AID 167); details: S. cerevisiae bub3 mutant strain, hits give high values
How it was run: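 Growth of a checkpoint-deficient yeast mutant is measured after compound exposure. Values represent inhibition relative to vehicle.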

[6] = NCI Yeast Anticancer Drug Screen. Data for the mlh1 rad18 strain (AID 175); details: S. cerevisiae mlh1 rad18 strain growth inhibition, hits give high values
How it was run: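 Cells of a genetically altered yeast strain, deficient in DNA damage repair, were treated with compound. Their growth was then compared with that of vehicle-treated cultures to give inhibition.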

[7] = at 5.0 µM (retest, dose inferred, filed as 0.5)
[8] = at 50.0 µM (retest, dose inferred, filed as 5.0)

Measured: growth inhibition

CCC1(O)C(=O)OCc2c1cc1n(c2=O)Cc2cc3cc4c(cc3nc2-1)OCO4 (configuration not stated)
active: [1]; [7] 97% | [1]; [8] 92% | [1]; at 50.0 µM 86.6% | [2]; [7] 98% | [2]; [8] 96% | [2]; at 50.0 µM 86.3% | [3]; [7] 97% | [3]; [8] 96% | [3]; at 50.0 µM 85.2% | [4]; [7] 90% | [4]; [8] 91% | [4]; at 50.0 µM 73% | [5]; [7] 92% | [5]; [8] 89% | [5]; at 50.0 µM 90% | [6]; [7] 93% | [6]; [8] 79% | [6]; at 50.0 µM 92.7%

O=[N+]([O-])/C=C/c1ccc(Cl)cc1
inactive: [2]; [7] 59% | [3]; [7] 54% | [4]; [7] 19% | [5]; [7] 45%
active: [1]; [7] 79% | [1]; [8] 99% | [1]; at 50.0 µM 99% | [2]; [8] 100% | [2]; at 50.0 µM 99.8% | [3]; [8] 100% | [3]; at 50.0 µM 99.5% | [4]; [8] 99% | [4]; at 50.0 µM 99% | [5]; [8] 99% | [5]; at 50.0 µM 99.5% | [6]; [7] 80% | [6]; [8] 99% | [6]; at 50.0 µM 99.5%

O=C(CCl)OCc1ccccc1
inactive: [1]; [7] 1% | [1]; [8] 14% | [1]; at 50.0 µM 34.1% | [2]; [7] 3% | [2]; [8] 21% | [2]; at 50.0 µM 30.7% | [3]; [7] 0% | [3]; [8] 18% | [3]; at 50.0 µM 10.3% | [4]; [7] 5% | [4]; [8] 10% | [4]; at 50.0 µM -21.9% | [5]; [7] -3% | [5]; [8] 5% | [5]; at 50.0 µM 5.4% | [6]; [7] 5% | [6]; [8] 20% | [6]; at 50.0 µM 55%

[Cl][Pt][Cl].c1ccc([AsH](CC[AsH](c2ccccc2)c2ccccc2)c2ccccc2)cc1
active: [1]; [7] 99% | [1]; [8] 99% | [1]; at 50.0 µM 98.8% | [2]; [7] 99% | [2]; [8] 99% | [2]; at 50.0 µM 99.4% | [3]; [7] 99% | [3]; [8] 99% | [3]; at 50.0 µM 98.8% | [4]; [7] 98% | [4]; [8] 98% | [4]; at 50.0 µM 98.6% | [5]; [7] 99% | [5]; [8] 99% | [5]; at 50.0 µM 99.2% | [6]; [7] 99% | [6]; [8] 99% | [6]; at 50.0 µM 99.2%

CC(C)[CH2][Sn](=[O])[c]1ccccc1
inactive: [1]; [7] 8% | [1]; [8] 18% | [2]; [7] 5% | [2]; [8] 11% | [3]; [7] 5% | [3]; [8] 14% | [4]; [7] 2% | [4]; [8] 10% | [5]; [7] 8% | [5]; [8] 10% | [6]; [7] 5% | [6]; [8] 22%
active: [1]; at 50.0 µM 99.3% | [2]; at 50.0 µM 99.6% | [3]; at 50.0 µM 99.5% | [4]; at 50.0 µM 94.8% | [5]; at 50.0 µM 99.5% | [6]; at 50.0 µM 99.2%

CC12C(=O)C=CCC1=CCC1C2CCC2(O)C(=O)OC3(C)C4CC5(C)C(COC16OC23C5C6=O)C(=O)O4 (configuration not stated)
inactive: [1]; [7] 11% | [1]; [8] 51% | [2]; [7] 24% | [2]; [8] 35% | [2]; at 50.0 µM 55.7% | [3]; [7] 19% | [3]; [8] 31% | [3]; at 50.0 µM 54.4% | [4]; [7] 3% | [4]; [8] 18% | [4]; at 50.0 µM 30.4% | [5]; [7] 14% | [5]; [8] 56% | [5]; at 50.0 µM 69.6% | [6]; [7] 32% | [6]; [8] 64% | [6]; at 50.0 µM 62.5%
active: [1]; at 50.0 µM 78.8%

CC(=O)[C-](I)C(C)=O.CC(=O)[C-](I)C(C)=O.CC(=O)[C-](I)C(C)=O.[Ru+3]
inactive: [1]; [7] -6% | [1]; at 50.0 µM 48.2% | [2]; [7] 14% | [3]; [7] 5% | [3]; at 50.0 µM 35.8% | [4]; [7] 26% | [4]; at 50.0 µM 7.45% | [5]; [7] 18% | [5]; at 50.0 µM -1.95% | [6]; [7] 32% | [6]; at 50.0 µM 53.5%
active: [1]; [8] 90% | [2]; [8] 95% | [2]; at 50.0 µM 90.5% | [3]; [8] 89% | [4]; [8] 85% | [5]; [8] 90% | [6]; [8] 96%

OC(CN(CCCl)CCCl)C(O)C(O)C(O)CN(CCCl)CCCl (configuration not stated)
inactive: [1]; [7] 6% | [2]; [7] 9% | [2]; [8] 59% | [2]; at 50.0 µM 24% | [3]; [7] -4% | [3]; [8] 33% | [3]; at 50.0 µM 30.2% | [4]; [7] -6% | [4]; [8] 50% | [5]; [7] -7% | [5]; [8] 11% | [5]; at 50.0 µM -12.1% | [6]; [7] 35%
active: [1]; [8] 81% | [1]; at 50.0 µM 77.6% | [4]; at 50.0 µM 82.1% | [6]; [8] 95% | [6]; at 50.0 µM 82.1%

Cc1cc(CCN)c(C)c2c1oc1ccccc12
active: [1]; [8] 95% | [1]; at 50.0 µM 98.5% | [2]; [8] 88% | [2]; at 50.0 µM 70.2% | [3]; [8] 99% | [3]; at 50.0 µM 98.8% | [4]; [8] 98% | [5]; [8] 96% | [5]; at 50.0 µM 93% | [6]; [8] 98% | [6]; at 50.0 µM 98.6%
inactive: [1]; [7] -9% | [2]; [7] -7% | [3]; [7] -7% | [4]; [7] -5% | [4]; at 50.0 µM 62.8% | [5]; [7] -22% | [6]; [7] -6%
